About 83,000 compounds went through this panel and 20% of them were active in at least one assay; those are over-represented in the sample as a whole.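 Cells were grown in 96-well plates and exposed to the test compound at a single concentration for 48 hours; results are reported as percent growth, with values below 10 considered active.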 Calls of active or inactive are those of the source.
tested on: MDA-MB-468 breast; assay: NCI-60 one-dose screen, 48 h (100 = growth as untreated, 0 = no growth, -100 = all killed); conditions: 10 µM unless noted

Q: With `COc1ccc(C2CC(c3cc(OC)c(OC)c(OC)c3)=NN2C(C)=O)cc1OCC(=O)Nc1nc2ccc(C(F)(F)F)cc2s1` (stereo not drawn) as the compound, how does the growth read?
A: The growth was 84.1% (inactive).

Q: Which growth does the source give for `O=C1Nc2ccc(Br)cc2/C1=N/c1n[nH]c(=S)s1` here?
A: The growth was 103% (inactive).

Q: With `O=C(Nc1ccc(Cl)c(Cl)c1)O/N=C\c1c(Cl)ccc([N+](=O)[O-])c1Cl` as the compound, how does the growth read?
A: Its growth is -65% (active).

Q: How did the growth turn out when `CCOC(=O)/C(C#N)=C1/NNC(=Nc2cccnc2)S1` was run?
A: Its growth is 95.3% (inactive).

Q: Which growth does the source give for `O=c1c2cc(Cl)ccc2oc2ccc(OCCCCCN3CCCCCC3)cc12` here?
A: The growth was 74.1% (inactive).

Q: Which growth does the source give for `N#Cc1c2ccccc2nc2ccccc12` here?
A: Its growth is 84.5% (inactive).

Q: For `CC(C)OP(=O)(CCC(=O)c1c[nH]c2ccccc12)OC(C)C`, which growth is on record?
A: The growth was 107% (inactive).

Q: How did the growth turn out when `COc1ccc(/C=C2\CCCC3=C2NC(N)=NC3c2ccc(OC)c(OC)c2)cc1OC` (stereo not drawn) was run?
A: The growth was -16.3% (active).

Q: With `O=C(NNC(=S)Nc1ccccc1)c1ccccn1` as the compound, how does the growth read?
A: The growth was 51.2% (inactive).

Q: `COC(=O)CNC(=O)C(=O)c1c(O)c(O)c(C(C)C)c2cc(C)c(-c3c(C)cc4c(C(C)C)c(O)c(O)c(C(=O)C(=O)NCC(=O)OC)c4c3O)c(O)c12` was tested. Which growth did it give?
A: The growth was 15.8% (inactive).

Q: `CCCCCCCCCCNCCSS(=O)(=O)O` was tested. Which growth did it give?
A: Its growth is 110% (inactive).

Q: `C=C(CNCCO)[C@@H]1CC[C@]2(CO)CC[C@]3(C)[C@H](CC[C@@H]4[C@@]5(C)CCC(NCCc6ccc(O)cc6)C(C)(C)[C@@H]5CC[C@]43C)[C@@H]12` (stereo partly drawn) was tested. Which growth did it give?
A: The growth was -77.3% (active).

Q: How did the growth turn out when `Cc1ccc(C(=O)/C(=C/c2ccc([N+](=O)[O-])cc2)S(=O)Cc2ccccc2)cc1` (stereo not drawn) was run?
A: The growth was -54.1% (active).
